In all, about 33,000 sequences were measured (“E-score (-0.5 to 0.5)”: median about -0.013, highest 2% from about 0.3 on). This excerpt belongs to a sample that is enriched for the highest values.
What follows are sequences tested against T1, Msn1 (UniProt P22148) (assay: PBM E-score (8-mer binding enrichment) (E-score (-0.5 to 0.5)); higher = stronger / more preferred TF binding). Conditions: protein concentration: 200 nM; construct: GST-full length.
T1 sequence: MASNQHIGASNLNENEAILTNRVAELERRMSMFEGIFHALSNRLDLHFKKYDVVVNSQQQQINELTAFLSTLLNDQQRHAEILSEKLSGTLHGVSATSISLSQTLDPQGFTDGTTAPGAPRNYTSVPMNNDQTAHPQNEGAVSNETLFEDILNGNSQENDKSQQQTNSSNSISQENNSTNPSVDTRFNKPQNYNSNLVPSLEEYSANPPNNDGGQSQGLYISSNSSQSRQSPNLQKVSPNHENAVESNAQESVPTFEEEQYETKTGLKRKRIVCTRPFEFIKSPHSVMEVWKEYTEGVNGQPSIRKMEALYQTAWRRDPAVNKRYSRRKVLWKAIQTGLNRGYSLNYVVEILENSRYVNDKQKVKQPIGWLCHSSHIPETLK
Method: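 Universal 'all 10-mer' protein binding microarrays (Agilent AMADID 015681) probed with GST-tagged S. cerevisiae TFs (full-length or DBD) made by in vitro transcription/translation (PURExpress), about 100-200 nM. Bound TF was detected with fluorescent anti-GST. Each ungapped 8-mer (which stands for itself and its reverse complement) is scored by the PBM enrichment score (E-score), a modified Wilcoxon-Mann-Whitney statistic from -0.5 to +0.5, computed with the Universal PBM Analysis Suite. Scale: above 0.35 generally sequence-specific binding.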

Row | Sequence | PBM E-score
1 | AATATTGC | 0.218
2 | TATGACCA | 0.0481
3 | CTTTGGAC | 0.262
4 | AACAAACC | 0.155
5 | ATGTACCA | 0.316
6 | CTGACAAG | 0.161
7 | GTCCGGGA | 0.336
8 | GACAAGCC | 0.318
9 | TTGTACAA | 0.337
10 | TACATGTA | 0.247
11 | TAGGGAAA | -0.0483
12 | CAAATCAA | 0.126
13 | ATTGTCTA | 0.391
14 | GCCCAGAA | 0.0114
15 | GAGCCCGA | -0.128
16 | ATGTCGAG | 0.162
17 | GACCCCCA | -0.377
18 | CGAAGCAC | 0.0622
19 | AGGATACG | -0.105
20 | CACGCCAC | -0.127
21 | CTAGCTCA | -0.0294
22 | GGACACCC | -0.0113
23 | AGCCCCGC | -0.0507
24 | ATTCGTCC | 0.323
25 | ACCAGGAC | 0.329

Row | Sequence | PBM E-score
26 | CAGATGTA | -0.0817
27 | AACATTCA | -0.0503
28 | GGTGTCAC | -0.0252
29 | GGGGACCA | -0.223
30 | ATTGCGGA | 0.145
31 | ACTCAAAG | 0.0435
32 | TATCGGGA | 0.178
33 | CAAATTAA | 0.0951
34 | CACGGACG | 0.175
35 | TAGGAACA | 0.0697
36 | GATATGTA | 0.12
37 | GGTGCGGA | -0.047
38 | ATATATTC | 0.163
39 | GATTTGTA | 0.31
40 | AGGGTAAG | 0.00826
41 | AGACATTA | 0.429
42 | ATGTCGTG | 0.337
43 | AAGATGTC | 0.252
44 | TTCCGAAA | 0.0799
45 | ACATTCTG | 0.162
46 | ATCGTATG | 0.0884
47 | AGCACATG | -0.0192
48 | GGACACAA | 0.462
49 | ACCGTCTA | -0.11
50 | CAAAGACC | -0.0488

Row | Sequence | PBM E-score
51 | TCAAATAA | 0.234
52 | AAATTGTC | 0.449
53 | GGACTTTA | 0.328
54 | AGATCCTC | -0.125
55 | AATGTCGC | 0.398
56 | CGTCCGGA | 0.331
57 | ATTCCGGG | 0.14
58 | GCACCGAA | 0.0642
59 | CCAAATGG | 0.169
60 | AAAGACAG | 0.193
61 | ACGGTTAA | -0.117
62 | GAGAAACA | 0.0761
63 | ACATTTAG | 0.279
64 | CAGACACG | 0.147
65 | ACCGACAA | 0.268
66 | ATTAGGAC | 0.37
67 | CACAAACC | -0.135
68 | CCGACAAA | 0.42
69 | CACGACAA | 0.256
70 | GTCTGAAA | 0.241
71 | ACACTAAC | 0.119
72 | CTCAGGAC | 0.243
73 | TGTCCTAA | 0.487
74 | GAGATGAA | 0.024
75 | TAACAACA | 0.0839

Row | Sequence | PBM E-score
76 | CGACTTCA | 0.0948
77 | AGGGACGG | -0.35
78 | CAAGTGAA | 0.223
79 | GGTCGGTA | 0.0288
80 | AACCTACA | 0.0149
81 | GCGGACAA | 0.44
82 | TCGGACGA | 0.199
83 | GAGGGACA | 0.447
84 | CGAGACAA | 0.365
85 | CGACATCC | 0.0825
86 | ATTAGTCG | 0.16
87 | GGGACGAA | 0.187
88 | AAAAATAT | 0.208
89 | TATATTAA | 0.232
90 | GGATTTCA | 0.0863
91 | GAGCCCTC | -0.318
92 | ACTGTCTG | 0.079
93 | TGCGGAAA | 0.0764
94 | TGAGGAAA | 0.0866
95 | ATTAGAGA | 0.00489
96 | CCACAATA | -0.105
97 | AAAGATAT | 0.113
98 | CTGTGTAC | 0.197
99 | CGCCAACG | -0.126
100 | ATGTGACA | 0.305

Row | Sequence | PBM E-score
101 | ATGCAGGC | -0.112
102 | ACGTGTCC | 0.455
103 | GCTCTCAC | -0.29
104 | TGAACTCA | 0.0356
105 | AGATTGTA | 0.091
106 | CGACACGA | 0.274
107 | TACGTCCA | 0.179
108 | GCGCTTGA | 0.00998
109 | TGTACAAA | 0.392
110 | CGAATAAA | 0.309
111 | CGATTTGA | -0.163
112 | CATTGTCC | 0.456
113 | GCGTATCC | -0.037
114 | CATACTCA | 0.0936
115 | CAAGTCCG | 0.0478
116 | CAGGCCGC | -0.144
117 | ATCGTCCA | -0.0991
118 | ACAAGAGG | -0.011
119 | ACTCGACC | -0.143
120 | CCGATTTA | 0.109
121 | ATATGTCG | 0.379
122 | CTTGGACC | -0.163
123 | ACCGCCAG | -0.04
124 | AGTCTAAA | 0.0711
125 | CCCCATAG | -0.15

Row | Sequence | PBM E-score
126 | ACGGGACC | -0.247
127 | AAGGGACA | 0.44
128 | ACTATGAA | 0.112
129 | GATGACAC | 0.06
130 | TGGTACCA | -0.0646
131 | CGAATAAC | 0.0021
132 | CTGAGACA | 0.319
133 | GCCCGGAA | 0.0421
134 | GCTGAACA | 0.00499
135 | ATCCTTGA | -0.0979
136 | GAAGACAC | 0.181
137 | ATCGTGCG | 0.306
138 | ATGTCTCG | 0.333
139 | AAAGTCCG | 0.342
140 | CTTACTGC | -0.143
141 | AGATTAAA | 0.309
142 | CCGGGACG | -0.0555
143 | CGTATCAA | 0.0969
144 | GTACAAAC | 0.421
145 | GCGATGAC | 0.0728
146 | CGCCCTTA | -0.0904
147 | AACTTGAG | -0.212
148 | ACAAATCA | 0.266
149 | ATTTTGTA | 0.209
150 | CGTAGCTA | -0.123

Row | Sequence | PBM E-score
151 | CGGACAAA | 0.484
152 | ACGAGTAT | -0.134
153 | CACAGACA | 0.36
154 | CTTTAATA | 0.193
155 | ACAAATAC | 0.328
156 | TGTAGACA | 0.261
157 | GAATTGGC | -0.278
158 | CTTCACTA | -0.0698
159 | GCGGGATA | 0.0848
160 | AGTTACAT | -0.0774
161 | ATCGCAAC | -0.0713
162 | AGGACTTC | 0.243
163 | ACATGTAA | 0.255
164 | CGGTACAG | 0.054
165 | AGGATGTC | 0.398
166 | CACAATGG | 0.0832
167 | CACATCTA | 0.0157
168 | ACTACGCA | -0.18
169 | CGCTATGC | -0.215
170 | GATTCCGC | 0.0634
171 | TCAGCTCA | -0.149
172 | TAATGTAA | 0.114
